According to the supplement of paper PMC11150407:
Structures can show the parent of a compound that is named as a salt. In all, about 2,100 compounds went through this assay and about 180 (8.6%) showed an effect of 50% or more. Only a selection was taken, and strong results are over-represented in it overall.

Test system: MOLM1 and UCSD/AML1 (averaged)
Experiment: cell viability relative to DMSO control (POC); higher = less growth inhibition
Conditions: 1 µM; 72 h
Description: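 Primary viability screen in the 3q26 EVI1-high AML cell lines MOLM1 and UCSD/AML1 (1.5e3 cells/well, 384-well), compounds at 1 uM for 72 h. ATP CellTiter-Glo read-out given as percent of viable cells over DMSO control (POC), averaged over duplicates. DMSO was the negative control and 5 uM etoposide the positive control. This mapping covers the MicroSource Spectrum and Selleck anticancer libraries (drug names).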

First: C=CC(=O)N1CCC[C@@H](n2nc(-c3ccc(Oc4ccccc4)cc3)c3c(N)ncnc32)C1
Second: CN1CCN(c2cccc(Nc3nc4c(-c5ccc(S(C)(=O)=O)cc5)cccn4n3)c2)CC1
The cell viability of the first is higher: 60.3% for the first, 33.3% for the second.

First: Cc1ccc2c(c1)CC[C@H]1CC(=O)CC[C@]21C
Second: COC(=O)[C@@]1(C)CCC[C@]2(C)c3ccc(O)c(C(C)C)c3CCC12 (some centres not stated)
The cell viability of the first is lower: 104% for the first, 109% for the second.

Going from `CC(=O)N1CCCC1C(=O)O` (configuration not stated) to `NC1=NCCN1CC(=O)O`, the cell viability falls from 108% to 95.6%.

First: CN(N=O)C(=O)N[C@@H](C=O)[C@@H](O)[C@H](O)[C@H](O)CO [Streptozotocin (Zanosar)]
Second: CC(=O)N[C@@H](C=O)[C@@H](O)[C@H](O)[C@H](O)CO
The cell viability of the first is lower: 37.4% for the first, 107% for the second.

Compared with `O=C[C@H](O)[C@@H](O)[C@H](O)CO`, `CC(C)C[C@H](N)C(=O)N[C@@H](C)C(=O)O` is lower in cell viability: 121% for the first, 98.2% for the second.

Going from `CC(=O)O[C@H]1CC[C@]2(C)[C@H]3CC=C4[C@@H]5CC(C)(C)CC[C@]5(C(=O)O)CC[C@@]4(C)[C@]3(C)CC[C@H]2C1(C)C` to `CC(=O)O[C@H]1CC[C@]2(C)C3=C(CC[C@H]2C1(C)C)[C@]1(C)CC[C@H]([C@H](C)CCC=C(C)C)[C@@]1(C)CC3`, the cell viability falls from 102% to 94.1%.

First: COC(=O)c1cc(O)c(=O)c2c(O)c(O)ccc2c1
Second: COc1cc2ccc(=O)oc2c(O)c1O
The cell viability of the first is higher: 109% for the first, 88.3% for the second.

Compared with `Cc1cnc(-c2cnc(NCCNc3ccc(C#N)cn3)nc2-c2ccc(Cl)cc2Cl)[nH]1`, `C=CC(=O)Nc1cccc(Oc2nc(Nc3ccc(N4CCN(C)CC4)cc3OC)ncc2Cl)c1` is lower in cell viability: 133% for the first, 86.3% for the second.

Going from `Cc1cc(=O)oc2c(O)c(O)ccc12` to `Cc1cc(O)c(C=O)c(O)c1C(=O)O`, the cell viability rises from 93.6% to 121%.

First: C=C1CCC(C2CC(=O)OC2=O)C(=O)CCC2C1CC2(C)C (configuration not stated)
Second: CC1(C)CC23C(=O)CCC(O)C2(C)CCC13 (configuration not stated)
The cell viability of the first is higher: 104% for the first, 96.7% for the second.

Going from `FC(F)c1nc2ccccc2n1-c1nc(N2CCOCC2)nc(N2CCOCC2)n1` to `Oc1cccc(-c2nc(N3CCOCC3)c3oc4ncccc4c3n2)c1`, the cell viability falls from 26.8% to 25.7%.

Compared with `CCOC(=O)c1c(C)cc(O)c(C=O)c1O`, `Cc1cc(O)c(C)c(O)c1C(=O)O` is lower in cell viability: 98.9% for the first, 97.3% for the second.

Compared with `CC(=O)/C(=C\c1ccccc1)CC(=O)O`, `CC(=O)N[C@@H](Cc1c[nH]c2ccccc12)C(=O)O` is lower in cell viability: 118% for the first, 106% for the second.

First: COC(=O)C[C@H]1C(C)(C)C(=O)[C@@H]2CC3=C(CC[C@]4(C)C3=CC(=O)O[C@H]4c3ccoc3)[C@@]1(C)C2=O
Second: CCC(=O)OC1[C@@H]2CC3=C4CC(=O)O[C@@H](c5ccoc5)[C@]4(C)CCC3[C@@](C)(C2=O)[C@@H](CC(=O)OC)C1(C)C (some centres not stated)
The cell viability of the first is higher: 93.4% for the first, 88.5% for the second.

Going from `CC1=CC2C(CC1=O)C(C)=CCC2C(C)C` (configuration not stated) to `CC(C)c1cccc(=O)c(O)c1`, the cell viability rises from 92.7% to 93.6%.

First: COc1ccc(-c2cc(=O)c3c(OC)c(OC)c(OC)c(OC)c3o2)cc1
Second: COc1cc(OC)c(-c2c(OC)cc(OC)cc2OC)c(OC)c1
The cell viability of the first is lower: 89.9% for the first, 104% for the second.

Compared with `CC(=O)/N=c1/sc(S(N)(=O)=O)nn1C`, `Nc1nc(Nc2ccc(S(N)(=O)=O)cc2)nn1C(=O)c1c(F)cccc1F` is lower in cell viability: 112% for the first, 53.8% for the second.

First: CSCC[C@H](NC=O)C(=O)N[C@@H](Cc1ccccc1)C(=O)O
Second: CC(=O)N[C@@H](Cc1c[nH]c2ccccc12)C(N)=O
The cell viability of the first is higher: 105% for the first, 101% for the second.

Compared with `CC(=O)O[C@@H]1CC[C@@]2(C)C(C[C@@H](OC(C)=O)[C@@]3(C)C4=CC(=O)O[C@@H](c5ccoc5)[C@]4(C)CCC23)C1(C)C` (stereo partly drawn) [3alpha-ACETOXYDIHYDRODEOXYGEDUNIN], `CC(=O)O[C@H]1C[C@@H](OC(C)=O)C(C)(C)C2CC(=O)[C@]3(C)C(CC[C@@]4(C)[C@H](c5ccoc5)OC(=O)[C@H]5O[C@]543)[C@]21C` (some centres not stated) is higher in cell viability: 82% for the first, 97.1% for the second.

First: Nc1ccc(C(=O)Nc2cccc(-c3nc(N4CCOCC4)c4oc5ncccc5c4n3)c2)cn1
Second: O=c1cc(N2CCOCC2)oc2c(-c3ccccc3)cccc12
The cell viability of the first is lower: 52.7% for the first, 73.8% for the second.

First: OC[C@H]1O[C@@H](OCCc2ccc(O)cc2)[C@H](O)[C@@H](O)[C@@H]1O
Second: OC[C@H]1O[C@@H](O[C@H]2[C@H](O)[C@@H](O)[C@@H](O)O[C@@H]2CO)[C@H](O)[C@@H](O)[C@@H]1O
The cell viability of the first is higher: 107% for the first, 105% for the second.

Compared with `CCn1c(-c2nonc2N)nc2c(C#CC(C)(C)O)ncc(OC[C@H]3CCCNC3)c21`, `C[C@@H](Oc1cc(-c2cnn(C3CCNCC3)c2)cnc1N)c1c(Cl)ccc(F)c1Cl` is lower in cell viability: 54% for the first, 21.4% for the second.

Compared with `CCCCC[C@H](CC(=O)O)C(=O)O`, `O=C(O)[C@H](O)[C@@](O)(Cc1ccc(O)cc1)C(=O)O` is lower in cell viability: 111% for the first, 92.1% for the second.

Going from `CCCCCCCCCCCCCCCC[N+](C)(C)C` to `CCCCCCCCCCCCCCCCCCCCCCO`, the cell viability rises from 43.7% to 101%.

Going from `C[N+](C)(C)CCCCCC[N+](C)(C)C` to `CCOC(=O)CCCCCCCCCCCCC1C=CCC1` (configuration not stated), the cell viability falls from 114% to 103%.

Compared with `CC1CCC2(OC1)OC1CC3C4CCC5C[C@@H](O)CCC5(C)C4=CCC3(C)C1[C@@H]2C` (stereo partly drawn) [3beta-HYDROXYISOALLOSPIROST-9(11)-ENE], `CC(=O)O[C@H]1CC[C@@]2(C)[C@@H](CC[C@@H]3[C@@H]2CC(=O)[C@]2(C)[C@@H]4[C@H](C[C@@H]32)O[C@]2(CC[C@@H](C)CO2)[C@H]4C)C1` is lower in cell viability: 91.8% for the first, 88.1% for the second.

Going from `CC(=O)Nc1cccc(-n2c(=O)n(C3CC3)c(=O)c3c(Nc4ccc(I)cc4F)n(C)c(=O)c(C)c32)c1` to `Cn1c(=O)c(F)c(Nc2ccc(I)cc2F)c2c(=O)n(C[C@@H](O)CO)cnc21`, the cell viability falls from 27.3% to 24.8%.

First: CC(=O)Oc1cc(C)c2c(c1C(OC(C)=O)OC(C)=O)Oc1c(c(C)c(OC(C)=O)c3c1C(OC(C)=O)OC3=O)OC2=O (configuration not stated)
Second: CC(=O)Oc1cc(OC(C)=O)c2c(c1)O[C@H](c1ccc(OC(C)=O)c(OC(C)=O)c1)[C@@H](OC(C)=O)C2
The cell viability of the first is higher: 97.6% for the first, 96.7% for the second.

Going from `COc1ccc(-c2cc(=O)c3c(O)cc(O)cc3o2)cc1O` to `CN1CCC(c2c(O)cc(O)c3c(=O)cc(-c4ccccc4Cl)oc23)C(O)C1` (configuration not stated) [Flavopiridol (Alvocidib) HCl], the cell viability falls from 83% to 1.36%.

Compared with `COc1cc(N2CCC(N3CCN(C)CC3)CC2)ccc1Nc1ncc(Cl)c(Nc2ccccc2S(=O)(=O)C(C)C)n1`, `CC[C@@H]1C(=O)N(C)c2cnc(Nc3ccc(C(=O)N[C@H]4CC[C@H](N5CCN(CC6CC6)CC5)CC4)cc3OC)nc2N1C(C)C` [BI6727 (Volasertib)] is lower in cell viability: 30.7% for the first, 14.5% for the second.

Going from `COc1ccc(-c2oc3c(CC=C(C)C)c(O[C@@H]4O[C@H](CO)[C@@H](O)[C@H](O)[C@H]4O)cc(O)c3c(=O)c2O[C@@H]2O[C@@H](C)[C@H](O)[C@@H](O)[C@H]2O)cc1` to `COC(=O)C1=CO[C@@H](O[C@@H]2O[C@H](CO)[C@@H](O)[C@H](O)[C@H]2O)[C@@H]2[C@@H](C)[C@@H](O)C[C@H]12`, the cell viability rises from 83% to 94.9%.

Compared with `COc1cc(OC2CCN(C)CC2)ccc1Nc1ncc2c(n1)n(C1CCCC1)c(=O)n2C`, `CC[C@@H]1C(=O)N(C)c2cnc(Nc3ccc(C(=O)NC4CCN(C)CC4)cc3OC)nc2N1C1CCCC1` is lower in cell viability: 70.8% for the first, 13.2% for the second.

First: CN1CCN(C(c2ccccc2)c2ccccc2)CC1
Second: c1ccc2c(CCNc3ccc(Nc4ccncc4)cc3)c[nH]c2c1
The cell viability of the first is higher: 102% for the first, 43.4% for the second.

First: CC1(C)CCC[C@]2(C)[C@@H]3[C@H]1[C@@H](O)[C@@]2(C)C[C@H]3O
Second: CC1(C)CC2C1CCC1(C)OC1CCC2(C)O (configuration not stated)
The cell viability of the first is lower: 92% for the first, 95.8% for the second.

Compared with `CC(=O)OC(C)(C)[C@@H]1Cc2cc3ccc(=O)oc3cc2O1`, `C/C=C(\C)C(=O)O[C@@H]1c2c(ccc3ccc(=O)oc23)OC(C)(C)[C@@H]1OC(C)=O` is higher in cell viability: 100% for the first, 101% for the second.

Going from `CCNC(=O)c1noc(-c2cc(C(C)C)c(O)cc2O)c1-c1ccc(CN2CCOCC2)cc1` [Luminespib (AUY-922, NVP-AUY922)] to `COc1cc(-c2coc3cc(OCc4ccccc4)c(OC)c(O)c3c2=O)cc(O)c1OC`, the cell viability rises from 2.13% to 95.2%.

Going from `N[C@@H](Cc1c[nH]c2ccccc12)C(=O)O` to `OCc1c[nH]c2ccccc12`, the cell viability falls from 89.5% to 87.2%.

Going from `CC(=O)Oc1ccc2c(c1C(C)C)CCC1C(C)(C)CCC[C@]21C` (some centres not stated) to `CC(=O)O[C@@H]1C[C@H]2C(C)(C)[C@@H](O)CC[C@]2(C)[C@H]2CC[C@@]3(C)[C@H](c4ccoc4)OC(=O)[C@H]4O[C@]43[C@@]21C` [beta-DIHYDROGEDUNOL], the cell viability falls from 91.9% to 90.3%.

First: CC(C)CCC[C@@H](C)[C@H]1CC[C@H]2[C@@H]3C(=O)C=C4C[C@@H](O)CC[C@]4(C)[C@H]3CC[C@]12C
Second: CC1(O)CC2C(CC1O)C2(C)C (configuration not stated)
The cell viability of the first is higher: 95.7% for the first, 87.5% for the second.

Going from `CCN(CC)CCCCNc1ncc2cc(-c3cc(OC)cc(OC)c3)c(NC(=O)NC(C)(C)C)nc2n1` to `CCN(CC)CCNC(=O)COc1ccc(OC)cc1`, the cell viability rises from 36.8% to 97.5%.

Going from `CC(O)Cn1cnc2c1c(=O)n(C)c(=O)n2C` (configuration not stated) to `Cn1c(=O)c2c(ncn2CC(O)CO)n(C)c1=O` (configuration not stated), the cell viability rises from 94.4% to 103%.

Compared with `NC(Cn1ccc(=O)c(O)c1)C(=O)O` (configuration not stated), `NC(=O)Nc1sc(-c2ccc(F)cc2)cc1C(N)=O` is lower in cell viability: 92.7% for the first, 42.3% for the second.

Going from `CC(C)C[C@@H](NC(=O)[C@H](C)NC(=O)CNC(=O)[C@@H](NC=O)C(C)C)C(=O)N[C@@H](C)C(=O)N[C@@H](C(=O)N[C@H](C(=O)N[C@H](C(=O)N[C@@H](Cc1c[nH]c2ccccc12)C(=O)N[C@H](CC(C)C)C(=O)N[C@@H](Cc1c[nH]c2ccccc12)C(=O)N[C@H](CC(C)C)C(=O)N[C@@H](Cc1c[nH]c2ccccc12)C(=O)N[C@H](CC(C)C)C(=O)N[C@@H](Cc1c[nH]c2ccccc12)C(=O)NCCO)C(C)C)C(C)C)C(C)C` to `CC(C)(C)Cn1c(N)nc2ccc(-c3[nH]c(C(C)(C)C)nc3-c3ccc(F)cc3)nc21`, the cell viability rises from 5.86% to 91%.

Work on `O=C(NC1CCNCC1)c1n[nH]cc1NC(=O)c1c(Cl)cccc1Cl` yielded a cell viability of 13.3%.
